Cruzain noTriton – blocks cruzain activity in detergent-free assay | AID 1476 | purified cruzain, Z-FR-AMC fluorescence, no detergent | Potency, µM, for inactives: max response, negative = inhibition, most hits filed as inhibitors | P25779 | hit rate 2.3% among 200,000;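 note: plate controls were enzyme without inhibitor for no effect and buffer without enzyme for full effect; nearly all actives have a fitted effect of over 40% in size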
Target sequence (P25779 123-467 limits assumed): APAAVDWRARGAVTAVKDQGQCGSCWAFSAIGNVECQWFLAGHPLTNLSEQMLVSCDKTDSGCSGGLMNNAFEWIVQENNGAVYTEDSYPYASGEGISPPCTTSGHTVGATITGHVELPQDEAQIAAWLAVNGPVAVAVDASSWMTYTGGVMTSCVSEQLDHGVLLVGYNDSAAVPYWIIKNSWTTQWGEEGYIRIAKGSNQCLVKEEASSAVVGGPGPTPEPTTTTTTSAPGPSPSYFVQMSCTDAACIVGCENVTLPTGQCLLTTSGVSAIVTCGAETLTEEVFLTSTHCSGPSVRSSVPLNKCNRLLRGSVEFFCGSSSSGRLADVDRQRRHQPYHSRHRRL
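Detergent-free condition (0.00005% Triton X-100) in acetate buffer pH 5.5 with DTT. 1.5 nM enzyme and compound were pre-mixed 15 min, then 2 uM Z-FR-AMC substrate added; reaction progress from fluorescence change between first and third reads (60 s).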
Cruzain inh Det – inhibitors of Trypanosoma cruzi cruzain with detergent | purified cruzain, Z-FR-AMC fluorescence, 0.01% Triton | Potency, µM, for inactives: max response, negative = inhibition, hits mostly inhibitors | hit rate 0.43% among 200,000 | P25779;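 note: plate controls were neutral wells for no effect and buffer without enzyme for full effect; nearly all actives have a fitted effect of over 40% in size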
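Cruzain (1.5 nM) preincubated 15 min at RT with compound in 100 mM sodium acetate pH 5.5, 5 mM DTT, 0.01% Triton X-100. Reaction started with 2 uM Z-FR-AMC; AMC fluorescence (ex 360/em 450 nm) change over 60 s gave rate.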
NS1 inh – influenza NS1 inhibition; Potency, µM (titrated, usually from 46.1 µM), without a hit: at the top dose activity, positive = more growth; AID 2326; hit rate 0.4% among 270,000; calls by dose curve; note: actives are rising curves; nearly all actives have a fitted effect of over 50% in size
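Read-out: OD600 growth recovery of NS1-expressing budding yeast. Cells grown overnight at 30C in -URA glucose medium, washed, resuspended and diluted 1:100 in 2% galactose assay medium, pH 6.0. Same strain lacking NS1 served as positive control.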
* marks the source's active call; other numbers are inactive results; ? = inconclusive; . = not tested or not shown. This excerpt belongs to a sample that is enriched for hits. Unless noted, calls come from the whole dose curve; as a rule, active = well fitted curve in the direction sought with a large enough effect; inconclusive = small, poorly fitted or top-dose-only effect, or another doubt; inactive = no such curve, though single readings can be large; an effect the other way counts as inactive or inconclusive. Potency is the fitted concentration of half-maximal effect.

SMILES	Cruzain noTriton	Cruzain inh Det	NS1 inh
COc1ccccc1-n1c(COc2ccccc2-c2ccccc2)nnc1SCC(=O)c1c(N)n(C)c(=O)n(C)c1=O	22.2%	1.5%	3.55µM*
CCC(C)n1c(SCc2ccccc2)nc2ccsc2c1=O (stereo unspecified)	-0.1%	-5.3%	-22.8%
COc1ccc(NC(=O)CN2C(=O)c3cccc4cccc2c34)c(OC)c1	5.1%	5.0%	11.3%
CCCN(C(=O)c1cc2c(s1)-c1ccccc1OC2)c1ccc(C(C)C)cc1	?	-5.4%	.
CCCCOc1ccc(/C=C/C(=O)Nc2ccc(C(N)=O)cc2)cc1	15.8µM*	-3.0%	11.1%
CC(NC(=O)c1cc2cc([N+](=O)[O-])ccc2oc1=O)C1CCCO1 (stereo unspecified)	.	.	-1.6%
Cc1cccc(-n2ncc3c(Nc4ccc(C)c(Cl)c4)ncnc32)c1	14.1%	3.5%	.
Cc1ccc(NC(=O)CCNS(=O)(=O)c2ccc3[nH]c(=O)oc3c2)cc1F	.	.	-2.6%
COc1cc(C)cc2c(-c3c(O)cc(O)c4c3C[C@H](C)N[C@@H]4C)cc(-c3cc(-c4c(O)cc(O)c5c4C[C@H](C)N[C@@H]5C)c4cc(C)cc(OC)c4c3O)c(O)c12	-13.9%	-2.9%	7.94µM*
N#Cc1c(NC(=O)CSc2ncn(-c3ccccc3)n2)sc2c1CCCC2	?	2.3%	-50.4%
CCOC(=O)c1sc(-c2ccc(Br)cc2)cc1N	-2.1%	-5.6%	-10.0%
COc1ccccc1NC(=O)c1ccc(NS(=O)(=O)c2ccc(F)c(F)c2F)cc1	-17.5%	-1.1%	26.3%
CCc1nnc(NC(=O)c2ccc(-c3ccc(Cl)cc3)o2)s1	15.8µM*	2.8%	-3.3%
Nc1nc(-c2cccs2)c(NC(=O)c2ccccc2)s1	0.6%	-3.9%	0.4%
COc1ccccc1-c1cc(C(=O)Nc2cc(Cl)ccc2O)no1	-13.3%	-3.2%	.
COc1cc2c(C(=O)c3ccccc3)c3c4c(cc(OC)c(OC)c4c2cc1OC)CCN3C	0.0%	4.1%	.
Fc1ccc(Nc2ncnc3ccccc23)cc1	.	.	-45.4%
CN(C)S(=O)(=O)c1cccc(COC(=O)CN2CCCCCC2=O)c1	.	.	15.3%
O=c1ccc2cc(S(=O)(=O)Nc3ccc(OC(F)(F)F)cc3)ccc2[nH]1	8.6%	-10.0%	.
O=C(NCc1ccc(N2CCCC2=O)cc1)c1cn(Cc2ccccc2)nn1	-7.5%	7.3%	-7.1%
CC(=O)C1C(c2ccco2)c2c(noc2C)CC1(C)O (stereo unspecified)	-1.9%	3.3%	-0.9%
COc1cccc(NC(=O)CSC2=Nc3ccccc3C3=NC(CCC(=O)NC4CCCCC4)C(=O)N23)c1 (stereo unspecified)	6.4%	2.4%	.
COc1cccc(-c2c(C(=O)N/N=C/c3ccc(C)o3)nnn2-c2nonc2N)c1	.	.	-2.0%
O=C(CSc1nc2ccccc2[nH]1)Nc1ccc(F)c(F)c1	25.1µM*	-28.7%	6.9%
CSCCC(NC(=O)OC(C)(C)C)C(=O)NC(CC(C)C)C(N)=O (stereo unspecified)	-2.4%	-0.7%	6.6%
SMILES	Cruzain noTriton	Cruzain inh Det	NS1 inh
COc1cc(NC(=S)N2CCN(CCO)CC2)c(OC)cc1Cl	.	.	-8.2%
CCC1Oc2ccccc2N(CC(=O)NCC2CCCO2)C1=O (stereo unspecified)	.	.	0.4%
CC(C)CCn1cnc2c(sc3nc4c(cc32)CSC(C)(C)C4)c1=O	-4.4%	-0.4%	8.8%
COCCCNC(=O)C1CCN(C(=O)c2cc3sccc3n2Cc2ccc(Cl)cc2)CC1	?	-2.7%	.
COc1ccc2nc(C)c(C(N)=O)cc2c1	.	.	-0.8%
C=CCn1c(Cc2cccs2)nnc1SC/C=C/c1ccccc1	8.9%	1.8%	-13.1%
C=CCOC(=O)/C(=C/c1ccco1)NC(=O)/C=C/c1ccccc1	-28.1%	28.2µM*	5.5%
O=c1c(Cc2ccccc2)c(O)c2cccc3c4c(n1c23)CCCC4	.	.	-0.3%
Cc1ccc(Cl)cc1N1CCN(S(=O)(=O)c2ccc3[nH]c4c(c3c2)CCCCC4)CC1	5.01µM*	-0.1%	.
COc1ccc(Cc2nnc(NC(=O)c3ccc(Cl)c([N+](=O)[O-])c3)s2)cc1	15.8µM*	7.5%	26.9%
OCCN1CCN(C(=S)c2ccc(Cl)c(Cl)c2)CC1	25.1µM*	-28.4%	2.1%
Cc1nn(CC(=O)N2CCC(C)CC2)c(=O)c2cc3sccc3n12	-7.2%	-3.5%	.
CCc1ccc(C(=O)c2c(N)c(-c3nc(-c4ccc5c(c4)OCO5)cs3)c3ccccn23)cc1	2.51µM*	-2.0%	.
c1csc(C2Nc3cccc4cccc(c34)N2)c1	7.94µM*	-8.1%	2.8%
COc1cccc(-c2csc(-c3c(N)c(C(=O)c4ccccc4)n4ccccc34)n2)c1	7.94µM*	-3.4%	.
Nc1ccc(N(c2ccccc2)c2ccc(N)cc2)cc1	31.6µM*	-0.8%	18.4%

Source: PubChem
